# Source: ChEMBL document CHEMBL1961873, “Compounds: GSK PKIS; Assays: Nanosyn kinase panel” (2012)
# What was measured:
# [1] = target: Protein kinase C gamma type (Homo sapiens) (UniProt P05129); conditions: at 1 µM;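 also: each value is an averaged percent inhibition of the enzyme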
# [2] = target: T1, Protein kinase C iota type (Homo sapiens) (UniProt P41743); conditions: at 0.1 µM
# T1 sequence (whole entry): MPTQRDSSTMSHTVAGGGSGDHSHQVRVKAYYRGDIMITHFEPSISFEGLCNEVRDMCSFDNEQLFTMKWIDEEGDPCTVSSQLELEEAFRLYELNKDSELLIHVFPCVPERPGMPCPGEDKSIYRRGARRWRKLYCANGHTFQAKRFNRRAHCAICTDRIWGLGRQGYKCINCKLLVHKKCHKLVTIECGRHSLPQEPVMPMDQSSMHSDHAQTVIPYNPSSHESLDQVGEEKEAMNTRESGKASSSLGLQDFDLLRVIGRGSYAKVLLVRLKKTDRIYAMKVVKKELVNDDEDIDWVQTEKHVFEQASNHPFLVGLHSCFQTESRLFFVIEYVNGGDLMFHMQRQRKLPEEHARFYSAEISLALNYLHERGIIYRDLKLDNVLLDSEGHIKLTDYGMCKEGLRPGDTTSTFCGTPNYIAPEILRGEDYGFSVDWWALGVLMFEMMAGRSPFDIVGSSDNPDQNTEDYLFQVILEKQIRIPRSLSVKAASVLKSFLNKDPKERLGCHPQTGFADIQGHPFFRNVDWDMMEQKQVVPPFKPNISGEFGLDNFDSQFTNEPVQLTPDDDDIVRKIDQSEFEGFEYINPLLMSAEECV
# [3] = target: T1, Protein kinase C iota type (Homo sapiens); conditions: at 1 µM
# [4] = target: Protein kinase C theta type (Homo sapiens) (UniProt Q04759); conditions: at 0.1 µM
# [5] = target: Protein kinase C theta type (Homo sapiens) (UniProt Q04759); conditions: at 1 µM
# [6] = target: Protein kinase C beta type (Homo sapiens) (UniProt P05771); conditions: at 0.1 µM
# [7] = target: Protein kinase C beta type (Homo sapiens) (UniProt P05771); conditions: at 1 µM
# [8] = target: T2, Serine/threonine-protein kinase D1 (Homo sapiens) (UniProt Q15139); conditions: at 0.1 µM
# T2 sequence (whole entry): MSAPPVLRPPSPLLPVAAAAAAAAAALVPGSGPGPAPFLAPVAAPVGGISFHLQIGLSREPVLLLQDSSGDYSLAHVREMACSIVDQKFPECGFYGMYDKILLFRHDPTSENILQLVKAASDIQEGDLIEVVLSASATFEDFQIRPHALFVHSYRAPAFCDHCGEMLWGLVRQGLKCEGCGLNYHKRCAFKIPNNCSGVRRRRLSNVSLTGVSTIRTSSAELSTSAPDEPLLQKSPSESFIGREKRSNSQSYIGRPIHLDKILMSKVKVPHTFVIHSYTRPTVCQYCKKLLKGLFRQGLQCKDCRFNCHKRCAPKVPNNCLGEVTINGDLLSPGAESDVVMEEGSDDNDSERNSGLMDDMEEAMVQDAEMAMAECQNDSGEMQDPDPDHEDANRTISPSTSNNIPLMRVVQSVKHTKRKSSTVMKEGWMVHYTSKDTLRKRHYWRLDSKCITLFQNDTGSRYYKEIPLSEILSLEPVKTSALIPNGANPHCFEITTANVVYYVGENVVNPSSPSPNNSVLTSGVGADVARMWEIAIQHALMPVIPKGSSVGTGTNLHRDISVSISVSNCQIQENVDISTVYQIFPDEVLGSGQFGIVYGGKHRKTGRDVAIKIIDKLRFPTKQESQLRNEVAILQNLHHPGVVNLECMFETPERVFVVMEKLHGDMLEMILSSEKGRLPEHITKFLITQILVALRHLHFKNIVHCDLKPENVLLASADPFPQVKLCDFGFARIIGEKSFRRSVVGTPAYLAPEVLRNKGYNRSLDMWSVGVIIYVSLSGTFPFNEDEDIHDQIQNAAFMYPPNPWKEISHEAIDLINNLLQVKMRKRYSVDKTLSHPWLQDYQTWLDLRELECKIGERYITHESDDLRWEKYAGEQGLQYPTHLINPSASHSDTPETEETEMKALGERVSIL
# [9] = target: T2, Serine/threonine-protein kinase D1 (Homo sapiens); conditions: at 1 µM
# [10] = target: T3, Serine/threonine-protein kinase D2 (Homo sapiens) (UniProt Q9BZL6); conditions: at 0.1 µM
# T3 sequence (whole entry): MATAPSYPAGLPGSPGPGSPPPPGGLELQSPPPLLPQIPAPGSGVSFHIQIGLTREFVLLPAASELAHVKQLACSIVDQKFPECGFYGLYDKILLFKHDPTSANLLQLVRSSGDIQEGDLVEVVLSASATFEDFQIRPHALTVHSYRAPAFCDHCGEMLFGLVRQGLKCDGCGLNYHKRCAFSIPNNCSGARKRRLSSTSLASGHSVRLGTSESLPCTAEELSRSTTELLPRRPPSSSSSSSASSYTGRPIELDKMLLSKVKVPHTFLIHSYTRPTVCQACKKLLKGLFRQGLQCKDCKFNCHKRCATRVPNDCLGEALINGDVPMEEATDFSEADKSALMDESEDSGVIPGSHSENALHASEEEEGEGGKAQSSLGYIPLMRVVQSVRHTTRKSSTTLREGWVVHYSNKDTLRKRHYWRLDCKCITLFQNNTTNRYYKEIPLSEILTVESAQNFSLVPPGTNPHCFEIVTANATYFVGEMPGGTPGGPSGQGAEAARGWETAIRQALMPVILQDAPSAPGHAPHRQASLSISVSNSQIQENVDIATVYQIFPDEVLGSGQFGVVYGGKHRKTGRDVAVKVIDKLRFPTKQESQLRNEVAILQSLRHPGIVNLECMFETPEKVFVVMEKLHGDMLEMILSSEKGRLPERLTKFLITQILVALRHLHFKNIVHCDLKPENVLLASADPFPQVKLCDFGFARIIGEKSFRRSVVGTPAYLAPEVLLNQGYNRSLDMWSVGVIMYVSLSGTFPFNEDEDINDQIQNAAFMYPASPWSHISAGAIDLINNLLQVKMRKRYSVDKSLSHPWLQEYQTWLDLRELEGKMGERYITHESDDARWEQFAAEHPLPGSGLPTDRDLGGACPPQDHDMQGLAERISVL
# [11] = target: T3, Serine/threonine-protein kinase D2 (Homo sapiens); conditions: at 1 µM
# [12] = target: T4, Serine/threonine-protein kinase D3 (Homo sapiens) (UniProt O94806); conditions: at 0.1 µM
# T4 sequence (whole entry): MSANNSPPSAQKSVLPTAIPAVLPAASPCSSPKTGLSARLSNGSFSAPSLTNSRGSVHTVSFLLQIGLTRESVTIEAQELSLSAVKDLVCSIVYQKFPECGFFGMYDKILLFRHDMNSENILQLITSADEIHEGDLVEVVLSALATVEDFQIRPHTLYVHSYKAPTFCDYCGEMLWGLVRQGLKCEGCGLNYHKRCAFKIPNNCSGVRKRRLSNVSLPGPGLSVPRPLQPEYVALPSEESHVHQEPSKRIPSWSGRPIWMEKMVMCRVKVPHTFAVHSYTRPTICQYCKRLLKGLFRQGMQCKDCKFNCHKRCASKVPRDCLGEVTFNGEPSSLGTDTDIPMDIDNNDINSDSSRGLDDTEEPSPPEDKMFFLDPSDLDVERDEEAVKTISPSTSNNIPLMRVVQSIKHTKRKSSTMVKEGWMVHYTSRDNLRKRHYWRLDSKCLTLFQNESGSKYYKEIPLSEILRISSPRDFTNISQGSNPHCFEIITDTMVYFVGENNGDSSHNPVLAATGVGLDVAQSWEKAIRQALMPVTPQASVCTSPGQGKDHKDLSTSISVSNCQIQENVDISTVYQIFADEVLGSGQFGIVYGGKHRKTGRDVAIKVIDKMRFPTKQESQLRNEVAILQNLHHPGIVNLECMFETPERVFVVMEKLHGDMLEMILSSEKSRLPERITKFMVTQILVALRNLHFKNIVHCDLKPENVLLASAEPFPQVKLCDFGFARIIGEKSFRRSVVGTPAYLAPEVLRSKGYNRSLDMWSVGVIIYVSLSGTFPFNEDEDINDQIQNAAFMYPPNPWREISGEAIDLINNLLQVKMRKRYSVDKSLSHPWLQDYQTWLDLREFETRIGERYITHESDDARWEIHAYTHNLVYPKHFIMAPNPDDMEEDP
# [13] = target: T4, Serine/threonine-protein kinase D3 (Homo sapiens); conditions: at 1 µM
# [14] = target: T5, cGMP-dependent protein kinase 1 (Homo sapiens) (UniProt Q13976); conditions: at 0.1 µM
# T5 sequence (whole entry): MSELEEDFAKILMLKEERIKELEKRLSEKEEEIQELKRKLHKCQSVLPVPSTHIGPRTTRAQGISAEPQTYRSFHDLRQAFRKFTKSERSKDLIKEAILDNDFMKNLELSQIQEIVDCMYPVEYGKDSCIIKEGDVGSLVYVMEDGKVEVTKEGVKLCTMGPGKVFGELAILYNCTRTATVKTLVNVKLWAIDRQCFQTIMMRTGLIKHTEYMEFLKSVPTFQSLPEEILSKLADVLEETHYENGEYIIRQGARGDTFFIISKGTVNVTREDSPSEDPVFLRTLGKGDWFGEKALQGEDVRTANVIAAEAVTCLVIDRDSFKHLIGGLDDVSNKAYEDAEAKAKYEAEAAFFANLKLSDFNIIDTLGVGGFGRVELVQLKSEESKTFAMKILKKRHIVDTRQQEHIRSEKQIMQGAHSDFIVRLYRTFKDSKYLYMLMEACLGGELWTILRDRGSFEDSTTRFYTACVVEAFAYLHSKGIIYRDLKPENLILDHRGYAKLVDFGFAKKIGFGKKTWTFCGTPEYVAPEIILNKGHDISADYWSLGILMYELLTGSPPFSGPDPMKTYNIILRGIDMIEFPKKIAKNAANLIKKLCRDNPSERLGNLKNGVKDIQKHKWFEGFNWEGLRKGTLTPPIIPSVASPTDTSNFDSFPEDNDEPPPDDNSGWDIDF
# [15] = target: T5, cGMP-dependent protein kinase 1 (Homo sapiens); conditions: at 1 µM
# [16] = target: T6, cGMP-dependent protein kinase 2 (Homo sapiens) (UniProt Q13237); conditions: at 0.1 µM
# T6 sequence (whole entry): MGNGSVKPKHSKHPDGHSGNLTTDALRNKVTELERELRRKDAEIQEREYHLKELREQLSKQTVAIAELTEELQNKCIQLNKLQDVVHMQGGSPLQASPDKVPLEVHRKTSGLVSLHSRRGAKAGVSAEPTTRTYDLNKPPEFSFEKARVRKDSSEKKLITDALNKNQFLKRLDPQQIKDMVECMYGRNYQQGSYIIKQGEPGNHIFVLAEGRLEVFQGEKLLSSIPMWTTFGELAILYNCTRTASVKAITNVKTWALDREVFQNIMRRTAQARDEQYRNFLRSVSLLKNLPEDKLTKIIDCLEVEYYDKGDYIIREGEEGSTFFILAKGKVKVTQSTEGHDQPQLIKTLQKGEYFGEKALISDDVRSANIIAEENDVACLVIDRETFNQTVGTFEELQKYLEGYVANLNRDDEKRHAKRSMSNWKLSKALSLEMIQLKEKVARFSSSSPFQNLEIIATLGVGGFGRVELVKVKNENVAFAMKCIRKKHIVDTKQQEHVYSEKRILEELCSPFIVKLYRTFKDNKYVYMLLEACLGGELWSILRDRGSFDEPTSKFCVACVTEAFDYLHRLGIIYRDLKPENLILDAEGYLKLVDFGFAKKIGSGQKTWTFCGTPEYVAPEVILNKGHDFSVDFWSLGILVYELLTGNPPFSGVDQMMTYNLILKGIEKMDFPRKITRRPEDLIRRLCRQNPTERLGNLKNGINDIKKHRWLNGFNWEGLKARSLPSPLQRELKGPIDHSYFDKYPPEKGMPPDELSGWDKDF
# [17] = target: T6, cGMP-dependent protein kinase 2 (Homo sapiens); conditions: at 1 µM
# [18] = target: T7, cAMP-dependent protein kinase catalytic subunit PRKX (Homo sapiens) (UniProt P51817); conditions: at 0.1 µM
# T7 sequence (whole entry): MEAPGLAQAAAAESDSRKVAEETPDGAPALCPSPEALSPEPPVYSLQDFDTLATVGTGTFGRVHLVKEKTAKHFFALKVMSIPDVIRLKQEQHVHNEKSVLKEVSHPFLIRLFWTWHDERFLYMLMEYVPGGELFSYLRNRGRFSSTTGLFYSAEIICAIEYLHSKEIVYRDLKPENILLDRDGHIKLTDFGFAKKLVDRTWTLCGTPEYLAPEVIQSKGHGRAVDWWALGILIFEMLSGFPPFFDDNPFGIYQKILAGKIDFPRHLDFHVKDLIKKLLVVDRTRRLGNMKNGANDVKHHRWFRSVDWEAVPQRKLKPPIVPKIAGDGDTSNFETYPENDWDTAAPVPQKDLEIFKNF
# [19] = target: T7, cAMP-dependent protein kinase catalytic subunit PRKX (Homo sapiens); conditions: at 1 µM
# [20] = target: Rho-associated protein kinase 1 (Homo sapiens) (UniProt Q13464); conditions: at 0.1 µM;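 also: values are mean percent inhibition of ROCK1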
# Rho-associated protein kinase 1 (Homo sapiens), sequence (Q13464 2-1354 limits assumed): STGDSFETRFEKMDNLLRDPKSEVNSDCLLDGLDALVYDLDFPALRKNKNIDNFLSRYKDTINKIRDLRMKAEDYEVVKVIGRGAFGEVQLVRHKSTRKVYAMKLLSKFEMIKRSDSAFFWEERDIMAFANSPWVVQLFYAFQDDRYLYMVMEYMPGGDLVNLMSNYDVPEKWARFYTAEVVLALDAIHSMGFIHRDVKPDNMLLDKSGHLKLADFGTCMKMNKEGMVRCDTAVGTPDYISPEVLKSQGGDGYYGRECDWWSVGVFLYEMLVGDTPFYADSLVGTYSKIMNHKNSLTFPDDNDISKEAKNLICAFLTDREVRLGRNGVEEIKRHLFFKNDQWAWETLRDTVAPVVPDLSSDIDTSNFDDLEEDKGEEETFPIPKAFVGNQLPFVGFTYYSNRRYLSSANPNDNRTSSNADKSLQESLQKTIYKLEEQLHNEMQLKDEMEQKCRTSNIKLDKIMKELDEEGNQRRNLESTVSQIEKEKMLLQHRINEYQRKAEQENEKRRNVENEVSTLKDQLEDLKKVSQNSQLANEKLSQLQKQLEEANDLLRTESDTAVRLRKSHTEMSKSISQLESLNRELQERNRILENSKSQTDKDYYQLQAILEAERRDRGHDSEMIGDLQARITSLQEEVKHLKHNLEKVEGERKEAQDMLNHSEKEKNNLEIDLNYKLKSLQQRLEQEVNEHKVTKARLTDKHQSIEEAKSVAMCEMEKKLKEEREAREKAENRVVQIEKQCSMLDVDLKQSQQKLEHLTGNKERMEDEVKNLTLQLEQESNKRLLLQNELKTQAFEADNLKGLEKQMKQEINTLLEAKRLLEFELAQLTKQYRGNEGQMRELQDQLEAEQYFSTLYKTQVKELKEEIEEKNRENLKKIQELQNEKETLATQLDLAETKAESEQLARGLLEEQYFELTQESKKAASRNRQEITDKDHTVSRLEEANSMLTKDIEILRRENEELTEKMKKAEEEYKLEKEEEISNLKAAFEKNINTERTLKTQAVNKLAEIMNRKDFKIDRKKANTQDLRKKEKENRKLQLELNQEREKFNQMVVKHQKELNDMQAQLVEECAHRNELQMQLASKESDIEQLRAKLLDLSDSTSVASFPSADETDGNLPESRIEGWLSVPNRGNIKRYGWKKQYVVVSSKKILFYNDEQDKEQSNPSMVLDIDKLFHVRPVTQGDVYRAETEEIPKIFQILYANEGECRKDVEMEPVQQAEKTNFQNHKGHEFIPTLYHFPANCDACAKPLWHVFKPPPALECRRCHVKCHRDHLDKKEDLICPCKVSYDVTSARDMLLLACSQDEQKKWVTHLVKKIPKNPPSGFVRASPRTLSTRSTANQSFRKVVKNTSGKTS
# Protein kinase C beta type (Homo sapiens), sequence (P05771 2-671 limits assumed): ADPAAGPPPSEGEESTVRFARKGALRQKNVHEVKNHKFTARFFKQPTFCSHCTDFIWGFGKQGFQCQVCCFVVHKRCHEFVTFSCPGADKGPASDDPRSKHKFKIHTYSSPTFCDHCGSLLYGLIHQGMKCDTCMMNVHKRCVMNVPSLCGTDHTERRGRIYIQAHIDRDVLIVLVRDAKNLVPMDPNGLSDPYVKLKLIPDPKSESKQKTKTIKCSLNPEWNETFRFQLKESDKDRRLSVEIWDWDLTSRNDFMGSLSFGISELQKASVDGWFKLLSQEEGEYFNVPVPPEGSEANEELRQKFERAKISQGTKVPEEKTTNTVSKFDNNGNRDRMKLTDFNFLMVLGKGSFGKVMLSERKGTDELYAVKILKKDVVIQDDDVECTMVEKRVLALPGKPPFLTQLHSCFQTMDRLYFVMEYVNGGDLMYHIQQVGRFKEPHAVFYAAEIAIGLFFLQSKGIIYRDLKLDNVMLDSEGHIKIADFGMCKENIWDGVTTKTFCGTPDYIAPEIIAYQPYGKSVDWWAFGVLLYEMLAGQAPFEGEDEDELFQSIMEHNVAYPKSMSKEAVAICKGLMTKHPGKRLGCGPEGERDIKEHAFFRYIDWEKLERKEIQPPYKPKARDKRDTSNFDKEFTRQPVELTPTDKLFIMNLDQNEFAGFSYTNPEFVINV
# Protein kinase C theta type (Homo sapiens), sequence (Q04759 whole entry, looked up): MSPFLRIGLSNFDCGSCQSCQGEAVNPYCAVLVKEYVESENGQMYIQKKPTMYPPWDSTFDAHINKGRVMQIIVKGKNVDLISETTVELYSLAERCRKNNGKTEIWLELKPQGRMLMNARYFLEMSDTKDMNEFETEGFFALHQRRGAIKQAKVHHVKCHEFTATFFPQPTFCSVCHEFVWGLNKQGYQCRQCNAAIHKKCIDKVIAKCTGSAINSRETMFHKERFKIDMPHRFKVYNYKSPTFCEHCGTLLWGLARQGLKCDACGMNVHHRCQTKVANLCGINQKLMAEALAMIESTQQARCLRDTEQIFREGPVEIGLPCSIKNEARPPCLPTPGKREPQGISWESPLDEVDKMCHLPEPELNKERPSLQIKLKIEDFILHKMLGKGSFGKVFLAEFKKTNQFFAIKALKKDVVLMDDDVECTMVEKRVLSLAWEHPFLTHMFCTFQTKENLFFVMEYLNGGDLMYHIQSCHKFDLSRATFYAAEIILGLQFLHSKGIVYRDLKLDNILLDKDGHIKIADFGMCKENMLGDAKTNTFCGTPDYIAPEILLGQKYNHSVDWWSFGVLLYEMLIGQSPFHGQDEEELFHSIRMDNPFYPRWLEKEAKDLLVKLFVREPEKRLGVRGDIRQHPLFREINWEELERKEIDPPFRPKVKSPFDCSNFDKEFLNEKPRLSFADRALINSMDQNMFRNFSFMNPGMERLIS
SMILES,inhibition [1] [%],inhibition [2] [%],inhibition [3] [%],inhibition [4] [%],inhibition [5] [%],inhibition [6] [%],inhibition [7] [%],inhibition [8] [%],inhibition [9] [%],inhibition [10] [%],inhibition [11] [%],inhibition [12] [%],inhibition [13] [%],inhibition [14] [%],inhibition [15] [%],inhibition [16] [%],inhibition [17] [%],inhibition [18] [%],inhibition [19] [%],inhibition [20] [%]
COc1cc2ncn(-c3cc(OCc4ccccc4S(C)(=O)=O)c(C#N)s3)c2cc1OC,6.46,2.06,3.79,2.44,3.61,1.55,4.05,2.92,5.45,3.97,4.79,4.75,5.43,4.3,5.27,3.46,5.2,1.34,2.89,3.62
CN(C)C(=O)O[C@H]1CN[C@H](C#Cc2cc3ncnc(Nc4ccc(OCc5cccc(F)c5)c(Cl)c4)c3s2)C1,0.1,0.58,1.07,1.43,0.06,1.29,1.12,2.38,2.68,2.3,1.92,2.56,2.75,2.24,6.88,-0.06,5.82,1.35,3.67,1.82
Cc1ccc2c(c1)/C(=N/Nc1ccc(S(N)(=O)=O)cc1)C(=O)N2,-1.54,-1.59,0.19,-0.6,-1.65,0.19,0.09,0.96,1.76,1.62,1.97,0.87,1.79,0.26,0.41,0.36,3.82,-1.58,-2.35,0.97
